Here are results for five compounds from PubChem BioAssay.

Active and inactive are the calls of the source.

A short description of assay [1]: small molecules captured by biotinylated probe aFSTL3 – biochemical, small-molecule microarray, fluorescence 635/667, stem cell growth factor project, primary screen (AID 1064).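 Note: measures binding of the biotinylated anti-FSTL3 antibody to printed compounds.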 To be noted: higher = more signal.
Assay [2] can be described thus: binders from COS7 lysate, DM2A8 probe, primary screen, torsin A project, cell lysate, small-molecule microarray, fluorescence 635/667 (AID 1065). To be noted: higher = more signal, COS7 lysate expressing mutant human TOR1A.
The nature of assay [3]: small molecules captured by biotinylated probe aFGF2 – biochemical, small-molecule microarray, fluorescence 635/667, stem cell growth factor project, primary screen (AID 1067).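 Note: measures binding of biotinylated aFGF2 protein to printed compounds on slides; z-score merges feature fluorescence and signal-to-noise across triplicate slides.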 To be noted: higher = more signal.
Assay [4] in a line: small molecules captured by biotinylated probe aFGF10 – biochemical, small-molecule microarray, fluorescence 635/667, stem cell growth factor project, primary screen (AID 1071).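 Note: score merges 667 nm spot intensity and signal to noise from triplicate slides.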 To be noted: higher = more signal.
Assay [5] addresses Neurogenic locus notch homolog protein 2 (Homo sapiens) (UniProt Q04721). The experiment in a line: small molecules binding Notch2 protein – biochemical, small-molecule microarray, 635 nm fluorescence, stem cell growth factors, primary screen (AID 1073). To be noted: higher = more signal.
For assay [6], the target named is Pro-neuregulin-1, membrane-bound isoform (Homo sapiens) (UniProt Q02297). The experiment in a line: small molecules binding neuregulin-1 protein – biochemical, small-molecule microarray, fluorescence 635/667, psychiatric disease protein project, primary screen (AID 1075).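 Note: score combines 667 nm spot fluorescence with signal to noise.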 To be noted: NRG1 binding, 635 nm fluorescence, higher = more signal.
Assay [7] relates to Neuregulin-1 EGF-like domain. The experiment in a line: small molecules binding NRG1 EGF domain – biochemical, small-molecule microarray, 635 nm fluorescence, primary screen (AID 1081).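 Note: binding of the protein to compounds printed on small-molecule microarray slides.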 The following applies: higher = more signal.
A short description of assay [8]: FRG1 expression reporter modulators in myotubes – cell-based, C2C12 myotubes, firefly/Renilla luciferase, luminescence, FRG1 inhibition for FSHD, primary screen (AID 1084). The following applies: FRG1 promoter luciferase, higher = more signal, called active from +8 up or from −8 down.
Assay [9] can be described thus: small molecules captured by biotinylated probe aFST – biochemical, small-molecule microarray, fluorescence 635/667, stem cell growth factor project, primary screen (AID 1086).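 Note: score merges 667 nm fluorescence with signal-to-noise of each printed compound spot.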 To be noted: higher = more signal.
The nature of assay [10]: binders of probe aHhip on microarray, primary screen, stem cell growth factor project, biochemical, small-molecule microarray, fluorescence 635/667 (AID 1087).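 Note: score merges spot fluorescence at 667nm with spot signal to noise ratio.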 To be noted: higher = more signal.
Assay [11] concerns PRMT1 (protein arginine N-methyltransferase 1). The experiment in a line: small molecules binding arginine methyltransferase PRMT1 – biochemical, small-molecule microarray, 635 nm fluorescence, primary screen (AID 1088).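 Note: binding of Prmt1 protein to compounds spotted on small-molecule microarray slides.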 The following applies: higher = more signal.
Assay [12] is described as follows: growth effects on S. cerevisiae YJM789 – YJM789 clinical isolate, OD600, 24 h, basal, primary screen (AID 1089).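 Note: growth of clinical yeast isolate S. cerevisiae YJM 789 seeded 1000 cells per well; test concentration not given here.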 To be noted: higher = more signal, called active from +8 up or from −8 down.
Assay [13] is described as follows: S. pombe growth modifiers, basal conditions – strain 972, OD600, 24 h, no modulator, primary screen (AID 1090).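 Note: basal condition with compound alone and no growth modifier present; test concentration not given here.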 The following applies: S. pombe 972 growth, higher = more signal, called active from +8 up or from −8 down.
A short description of assay [14]: budding yeast growth modifiers under rapamycin – strain BY4716, OD600, 96 h, primary screen (AID 1091). Note: test concentration not given here. The following applies: S. cerevisiae BY4716 + rapamycin, higher = more signal, called active from +8 up or from −8 down.
Assay [15] addresses Torsin-1A-interacting protein 2 (Homo sapiens) (UniProt Q8NFQ8). Kind of assay: small molecules binding lysate-expressed LULL1 – cell lysate, human LULL1 lysate, 635/667 nm fluorescence, primary screen (AID 1092).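 Note: probe is lysate of COS7 cells overexpressing human LULL1; score merges per-feature 667 nm fluorescence with signal-to-noise.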 To be noted: small-molecule microarray, hLULL1 lysate binding, 635 nm fluorescence; higher = more signal.
A short description of assay [16]: optical density change of DRC41 E. coli – strain DRC41, OD650, 24 h, E. coli filamentation project, primary screen (AID 1093).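 Note: MC1000 strain lacking acrAB efflux and sulA so SOS filamentation is blocked; test concentration not given here.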 The following applies: E. coli DRC41 growth, higher = more signal, called active from +8 up or from −8 down.
A short description of assay [17]: probe aLefty2 binding to arrayed compounds – biochemical, biotinylated probe, 635/667 nm fluorescence, primary screen (AID 1094).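 Note: score merges spot fluorescence near 667 nm with spot signal-to-noise ratio.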 To be noted: small-molecule microarray, higher = more signal.
Assay [18] has as its system Noggin (protein binding on small-molecule microarray). Kind of assay: small molecules binding Noggin protein – biochemical, 635/667 nm fluorescence, primary screen (AID 1095).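 Note: score merges 667 nm feature fluorescence with signal to noise over triplicate slides.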 To be noted: 635 nm fluorescence, higher = more signal.
Assay [19] addresses Neurogenic locus notch homolog protein 3 (Homo sapiens) (UniProt Q9UM47). The experiment in a line: small molecules binding NOTCH3 protein – biochemical, 635/667 nm fluorescence, primary screen (AID 1096). To be noted: small-molecule microarray, 635 nm fluorescence, higher = more signal.
Assay [20] in a line: probe aEGFR binding to arrayed compounds – biochemical, biotinylated probe, 635/667 nm fluorescence, primary screen (AID 1097).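 Note: probe is a biotinylated anti-EGFR antibody binding compounds printed on slides; score combines fluorescence near 667 nm and signal to noise of each spot.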 To be noted: small-molecule microarray, higher = more signal.

Sequence of Torsin-1A-interacting protein 2 (Homo sapiens) (Q8NFQ8 whole entry, looked up): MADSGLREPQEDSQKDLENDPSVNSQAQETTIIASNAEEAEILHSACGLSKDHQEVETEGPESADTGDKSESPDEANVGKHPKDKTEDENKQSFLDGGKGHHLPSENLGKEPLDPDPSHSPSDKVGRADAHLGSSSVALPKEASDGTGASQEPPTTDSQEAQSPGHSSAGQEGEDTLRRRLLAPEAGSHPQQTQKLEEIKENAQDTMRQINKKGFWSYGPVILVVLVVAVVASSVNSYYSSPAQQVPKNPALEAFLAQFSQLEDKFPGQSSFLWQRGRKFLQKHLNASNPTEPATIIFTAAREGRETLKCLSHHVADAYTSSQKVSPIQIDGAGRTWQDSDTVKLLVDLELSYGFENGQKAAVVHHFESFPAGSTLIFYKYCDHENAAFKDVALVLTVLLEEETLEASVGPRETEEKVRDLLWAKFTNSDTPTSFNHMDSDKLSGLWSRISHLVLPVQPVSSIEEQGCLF
Sequence of Neurogenic locus notch homolog protein 2 (Homo sapiens) (Q04721 whole entry, looked up, canonical isoform): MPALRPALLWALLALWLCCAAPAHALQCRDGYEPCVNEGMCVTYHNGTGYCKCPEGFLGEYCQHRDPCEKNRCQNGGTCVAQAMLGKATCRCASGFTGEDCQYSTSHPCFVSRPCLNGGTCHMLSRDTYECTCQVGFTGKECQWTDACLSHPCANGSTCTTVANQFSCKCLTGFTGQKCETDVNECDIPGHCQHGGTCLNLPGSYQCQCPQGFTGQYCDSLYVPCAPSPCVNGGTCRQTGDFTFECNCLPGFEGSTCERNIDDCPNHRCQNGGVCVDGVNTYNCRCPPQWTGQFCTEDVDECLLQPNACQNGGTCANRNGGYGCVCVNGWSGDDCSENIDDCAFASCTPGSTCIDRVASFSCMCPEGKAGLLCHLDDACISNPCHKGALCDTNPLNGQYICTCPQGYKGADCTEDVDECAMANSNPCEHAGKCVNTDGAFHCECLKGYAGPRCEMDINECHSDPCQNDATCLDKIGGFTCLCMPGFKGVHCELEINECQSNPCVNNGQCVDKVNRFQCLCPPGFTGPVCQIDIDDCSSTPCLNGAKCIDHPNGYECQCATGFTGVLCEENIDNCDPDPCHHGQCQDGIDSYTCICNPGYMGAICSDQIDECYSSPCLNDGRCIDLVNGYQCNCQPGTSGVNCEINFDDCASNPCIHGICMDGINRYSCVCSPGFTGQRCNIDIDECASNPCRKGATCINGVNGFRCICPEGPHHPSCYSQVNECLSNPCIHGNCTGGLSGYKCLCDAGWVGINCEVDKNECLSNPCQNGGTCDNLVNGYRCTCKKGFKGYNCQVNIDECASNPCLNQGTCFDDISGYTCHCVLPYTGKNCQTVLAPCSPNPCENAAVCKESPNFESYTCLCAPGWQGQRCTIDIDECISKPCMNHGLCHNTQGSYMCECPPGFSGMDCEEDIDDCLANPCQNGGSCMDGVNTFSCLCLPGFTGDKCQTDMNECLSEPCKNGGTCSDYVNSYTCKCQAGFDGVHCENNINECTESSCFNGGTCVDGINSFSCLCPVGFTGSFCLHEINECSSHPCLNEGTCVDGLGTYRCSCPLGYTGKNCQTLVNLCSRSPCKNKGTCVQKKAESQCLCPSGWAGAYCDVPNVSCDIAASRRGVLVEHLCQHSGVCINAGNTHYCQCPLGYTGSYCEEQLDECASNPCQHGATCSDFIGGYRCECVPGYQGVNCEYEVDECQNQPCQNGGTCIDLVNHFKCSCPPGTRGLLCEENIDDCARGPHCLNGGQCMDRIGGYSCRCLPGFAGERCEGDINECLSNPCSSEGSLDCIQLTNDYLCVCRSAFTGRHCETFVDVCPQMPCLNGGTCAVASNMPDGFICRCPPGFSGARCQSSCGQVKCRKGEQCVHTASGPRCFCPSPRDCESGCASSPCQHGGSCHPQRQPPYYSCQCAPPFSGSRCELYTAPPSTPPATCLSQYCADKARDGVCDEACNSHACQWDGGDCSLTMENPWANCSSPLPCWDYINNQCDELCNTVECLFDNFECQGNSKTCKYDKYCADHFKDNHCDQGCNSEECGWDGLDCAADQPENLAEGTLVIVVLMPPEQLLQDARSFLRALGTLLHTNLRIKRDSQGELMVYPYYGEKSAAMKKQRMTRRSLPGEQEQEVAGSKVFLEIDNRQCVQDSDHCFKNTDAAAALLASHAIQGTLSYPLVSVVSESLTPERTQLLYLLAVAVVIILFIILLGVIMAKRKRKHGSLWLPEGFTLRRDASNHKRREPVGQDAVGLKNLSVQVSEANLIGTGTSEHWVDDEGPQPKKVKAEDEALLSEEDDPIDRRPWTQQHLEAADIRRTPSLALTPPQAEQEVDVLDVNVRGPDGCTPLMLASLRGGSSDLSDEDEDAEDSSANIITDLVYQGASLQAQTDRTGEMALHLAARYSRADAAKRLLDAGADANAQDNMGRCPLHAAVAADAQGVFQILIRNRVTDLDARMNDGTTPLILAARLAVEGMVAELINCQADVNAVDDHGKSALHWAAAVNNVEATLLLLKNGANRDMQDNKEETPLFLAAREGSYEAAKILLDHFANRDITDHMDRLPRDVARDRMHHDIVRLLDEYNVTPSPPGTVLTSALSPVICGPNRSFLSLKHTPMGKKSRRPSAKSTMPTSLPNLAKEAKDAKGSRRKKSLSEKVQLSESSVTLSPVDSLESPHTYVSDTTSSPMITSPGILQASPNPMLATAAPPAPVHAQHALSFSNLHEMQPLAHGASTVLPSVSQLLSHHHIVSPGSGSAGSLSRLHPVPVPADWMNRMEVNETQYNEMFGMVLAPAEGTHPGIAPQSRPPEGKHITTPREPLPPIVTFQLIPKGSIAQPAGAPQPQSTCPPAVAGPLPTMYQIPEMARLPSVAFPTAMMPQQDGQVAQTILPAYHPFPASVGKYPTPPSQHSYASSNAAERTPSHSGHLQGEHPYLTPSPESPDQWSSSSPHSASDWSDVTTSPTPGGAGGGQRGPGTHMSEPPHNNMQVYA
Sequence of Pro-neuregulin-1, membrane-bound isoform (Homo sapiens) (Q02297 whole entry, looked up, the tested form may be a part, canonical isoform): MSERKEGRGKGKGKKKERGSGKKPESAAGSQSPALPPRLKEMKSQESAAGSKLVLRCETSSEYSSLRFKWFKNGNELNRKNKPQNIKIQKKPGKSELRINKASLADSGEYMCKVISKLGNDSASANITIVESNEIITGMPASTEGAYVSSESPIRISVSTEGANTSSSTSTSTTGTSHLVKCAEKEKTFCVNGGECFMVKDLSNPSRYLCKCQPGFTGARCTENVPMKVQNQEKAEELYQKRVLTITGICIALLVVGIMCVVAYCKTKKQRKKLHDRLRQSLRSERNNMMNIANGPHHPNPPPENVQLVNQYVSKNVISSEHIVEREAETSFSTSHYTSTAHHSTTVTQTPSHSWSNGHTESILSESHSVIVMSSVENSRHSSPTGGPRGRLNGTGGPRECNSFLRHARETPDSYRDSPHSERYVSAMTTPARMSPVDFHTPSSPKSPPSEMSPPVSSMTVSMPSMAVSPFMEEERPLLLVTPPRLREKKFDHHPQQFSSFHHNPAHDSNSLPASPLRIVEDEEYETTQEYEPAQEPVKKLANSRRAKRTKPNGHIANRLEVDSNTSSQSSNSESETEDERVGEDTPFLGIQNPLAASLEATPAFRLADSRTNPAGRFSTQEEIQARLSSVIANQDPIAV

Regarding `C=C(C)[C@@H]1CC=C(C(O)C2C=CC3C(=O)NC(=O)C3N2Nc2ccc(Cl)cc2Cl)CC1` (stereo not given in full), the composite z-score was found to be 0.917 in assay [1]; 0.403 in assay [2]; 0.0095 in assay [3]; 0.117 in assay [4]; 1.42 in assay [5]; 1.35 in assay [6]. For the same compound, the composite z-score is 0.953 in assay [7]; 1.2 in [9]; -0.0645 in [10]; 0.794 in assay [11]; 2.91 in assay [15]; 0.325 in assay [17]. Further, the composite z-score was -0.821 in [18], 1.06 in [19] and 0.0044 in assay [20]. The z-score was 1.3 (inactive) in [8]; -9.03 (active) in assay [12]; -5.22 (inactive) in assay [13]; 3.45 (inactive) in assay [14]; -2.91 (inactive) in assay [16].

With `C=CCNC(=O)[C@@H]1[C@H]2C(=O)O[C@H](c3ccccc3)[C@H](c3ccccc3)N2[C@H](c2ccc(OCCO)cc2)[C@@]12C(=O)N(C(=O)OCCOC)c1ccc(C#CCNC(N)=O)cc12`, the composite z-score in [1] was 0.204; in assay [2], 0.672; in [3], -0.0502; in assay [4], 0.399; in [5] it was 1.25; in [6], 0.748. The composite z-score in [7] was 1.1; in assay [9] it was 0.798; in assay [10], -0.0994; in assay [11], 1.4; in [15], 1.61; in assay [17], 0.0565. In addition, the composite z-score was 0.954 in assay [18], 1.13 in assay [19] and -0.0069 in assay [20]. Further, the z-score in [8] was 0.635 (inactive); in assay [12], 2.15 (inactive); in [13], -0.221 (inactive); in assay [14], 3.97 (inactive); in [16], 1.98 (inactive).

Turning to `O=C1C[C@@](C(=O)NCc2ccccc2)(c2ccc([N+](=O)[O-])cc2)[C@@H](c2ccc(CO)cc2)N1CC12CC3CC(CC(C3)C1)C2`, the composite z-score in assay [1] was -0.237; in [2] it was 0.447; in assay [3] it was 0.0024; in assay [4], 0.435; in [5] it was 0.815; in assay [6], 0.939. The composite z-score in assay [7] was 1.27; in assay [9] it was 0.282; in [10], -0.0994; in [11] it was 1.54; in assay [15] it was 2.39; in assay [17] it was -0.0965. Further, the composite z-score is 1.52 in assay [18], 1.15 in assay [19] and -0.166 in assay [20]. For the same compound, the z-score in [8] is -2.72 (inactive); in assay [12], 0.893 (inactive); in [13] it was 0.639 (inactive); in assay [14], 8.2 (active); in assay [16], 0.657 (inactive).

Consider `COc1cc2c(cc1O)C=[N+](Cc1cc3c(cc1Br)OCO3)CC2`, for which the composite z-score was 0.305 in assay [1]; 0.08 in assay [2]; -0.131 in assay [3]; 0.0873 in assay [4]; -0.441 in [5]; 0.632 in assay [6]. The composite z-score was 0.042 in [7]; -0.332 in assay [9]; -0.137 in assay [10]; 0.168 in [11]; 0.379 in assay [15]; -0.0285 in [17]. For the same compound, the composite z-score in assay [18] was -0.833; in assay [19], -0.223; in [20], -0.188. Besides, the z-score in [8] is 2.28 (inactive); in assay [12], 0.213 (inactive); in assay [13], -9.96 (active); in assay [14], -0.208 (inactive); in assay [16] it was -1.52 (inactive).

As to `CCCCC(O)C1C=CC2C(=O)N(C)C(=O)C2N1N1CCCCC1` (stereo not given), the composite z-score in [1] was 0.515; in [2], 0.314; in assay [3], 0.0311; in [4], 0.591; in [5], 1.56; in [6] it was 1.12. Besides, the composite z-score in assay [7] was 1.42; in assay [9], 1.3; in [10], -0.0618; in assay [11], 0.506; in assay [15] it was 2.84; in assay [17], 0.365. In addition, the composite z-score in assay [18] was determined as 0.277; in [19], 0.967; in assay [20], 0.197. Moreover, the z-score in assay [8] was 0.733 (inactive); in assay [12] it was 0.882 (inactive); in [13], 1.05 (inactive); in assay [14], 1.97 (inactive); in assay [16] it was -1.1 (inactive).
